Screens from PubChem.
Hits are enriched below; roughly 5.2% of the tested compounds scored in any of these assays.
TrxR1 substrate: rat thioredoxin reductase 1 substrate activity. Potency, µM (highest dose often 114 µM), without a hit: at the top dose activity change, negative = substrate turnover. 0.01% of 390,000 active. AID 588456. purified TrxR1 substrate turnover, NADPH consumption readout. O89049; note: potency is the fitted concentration of half-maximal effect; % is set by controls: 0 for no effect and ±100 for the full control effect; nearly all actives have a fitted effect of over 50% in size
Target sequence (O89049 whole entry, looked up): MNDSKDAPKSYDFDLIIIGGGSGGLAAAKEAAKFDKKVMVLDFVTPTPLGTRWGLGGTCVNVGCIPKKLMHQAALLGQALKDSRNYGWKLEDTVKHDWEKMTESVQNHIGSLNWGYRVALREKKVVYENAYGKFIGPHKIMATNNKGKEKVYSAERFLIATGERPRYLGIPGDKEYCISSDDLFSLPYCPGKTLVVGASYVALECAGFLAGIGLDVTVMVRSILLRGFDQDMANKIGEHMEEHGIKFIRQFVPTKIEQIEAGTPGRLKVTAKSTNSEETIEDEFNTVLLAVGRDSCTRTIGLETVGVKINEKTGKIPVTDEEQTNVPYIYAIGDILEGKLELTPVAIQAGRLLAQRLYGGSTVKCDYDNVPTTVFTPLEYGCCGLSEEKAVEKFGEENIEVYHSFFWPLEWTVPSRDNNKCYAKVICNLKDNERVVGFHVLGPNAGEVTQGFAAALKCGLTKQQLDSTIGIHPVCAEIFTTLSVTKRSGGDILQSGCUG
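Rat TrxR1, dispensed at 90 nM, was prereduced with 400 uM NADPH (final) for 5 min at ~22 deg C, then incubated with compound 15 min before 400 uM selenite. A first-read NADPH fluorescence drop versus no-compound background flagged substrates.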
PLK1 PBD block: PLK1 (human) polo-box domain binding inhibition; Plk1 PBD binding of FITC phosphopeptide, fluorescence polarization; Potency, µM, for inactives: max response, negative = inhibition, actives largely listed as inhibitors; 2.8% of 360,000 active; AID 720504; note: potency is the fitted concentration of half-maximal effect; series mostly up to about 57 µM; % is set by controls: 0 for no effect and ±100 for the full control effect; nearly all actives have a fitted effect of over 65% in size
Sfp PPTase inh: Sfp phosphopantetheinyl transferase inhibition; Biochemical Sfp PPTase activity, qHTS; Potency, µM, for the others: largest response in the series, negative = inhibition, usual class: inhibitors; 3.5% of 310,000 active;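 note: the enzyme is Sfp with the accession as filed and its product quenches rhodamine fluorescence; potency is the fitted concentration of half-maximal effect; 0% = enzyme reaction without inhibitor and -100% = no enzyme wells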
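After 15 min at room temperature with compound, 15 nM Sfp received 5 uM rhodamine-CoA plus 12.5 uM BHQ-2-ybbR (50 mM Hepes pH 7.6, 10 mM MgCl2). Rate came from the fluorescence difference over 30 min, ex 525/em 598 nm.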
VDR inhibitor: inhibitors of human vitamin D receptor; P11473; VDR-SRC2-3 peptide fluorescence polarization, 2 h; Potency, µM, for the others: max response, negative = inhibition, usual class: inhibitors; 0.93% of 400,000 active; note: potency is the fitted concentration of half-maximal effect; % is set by controls: 0 for no effect and ±100 for the full control effect
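Fluorescence polarization assay of small-molecule disruption of VDR binding to coregulator peptide SRC2-3. Compounds and controls pin-transferred, then read after 2 h incubation at ambient room temperature.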
rTrxR1 inhibitor: blocks rat thioredoxin reductase 1 | AID 588453 | Potency, µM (doses to about 114 µM), for the others: top-dose activity change, negative = inhibition, usual class: inhibitors | recombinant rTrxR1, NADPH fluorescence consumption, selenite substrate | 1% of 390,000 active | O89049; note: potency is the fitted concentration of half-maximal effect; % is set by controls: 0 for no effect and ±100 for the full control effect; nearly all actives have a fitted effect of over 65% in size
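Rat TrxR1 (90 nM in the dispensed reagent) was pre-reduced with 400 uM NADPH for 5 min at room temperature, then incubated with compound for 15 min. After 400 uM selenite was added, NADPH fluorescence (Ex 340/Em 450 nm) was followed for 8 min.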
IDH1 R132H inh: human IDH1 R132H inhibition; O75874; IDH1-R132H enzyme, NADPH consumption, diaphorase/resazurin fluorescence; Potency, µM (series often up to 76.6 µM), for the others: at the highest dose activity change, negative = inhibition, usual class: inhibitors; 0.093% of 390,000 active; AID 602179; note: potency is the fitted concentration of half-maximal effect; % is set by controls: 0 for no effect and ±100 for the full control effect; nearly all actives have a fitted effect of over 65% in size
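IDH1-R132H (0.5 ug/mL dispensed) in pH 7.5 Tris buffer was preincubated 30 min with compound, then given a substrate mix of 0.016 mM NADPH and 2 mM alpha-KG for 80 min at room temperature; remaining NADPH was read by diaphorase/resazurin fluorescence.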
Resorufin autofl: counter-screen for mutant IDH1 inhibitors: fluorescence interference; shares compounds with IDH1 R132H inh; Resorufin detection reagent fluorescence interference, cell-free; inhibition of signal, % at 51.2 µM; 750 tested, under 10 active; AID 623980;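 note: 0% = wells with normal resorufin and full inhibition = wells lacking resorufin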
WT IDH1 inh: inhibits human wild-type IDH1, mutant selectivity check; 9% of 750 active; WT IDH1 enzyme, NADPH diaphorase/resazurin fluorescence; Potency, µM (top dose mostly 115 µM), without a hit: at the highest dose activity change, negative = inhibition, hits mostly inhibitors; AID 623995; shares compounds with IDH1 R132H inh;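 note: potency is the fitted concentration of half-maximal effect; 0% = full WT IDH1 enzyme control and full inhibition = no enzyme wells; nearly all actives have a fitted effect of over 55% in size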
IDH1 R132H conf: inhibits human mutant IDH1 enzyme in cherrypick confirmation. shares compounds with IDH1 R132H inh. IDH1 R132H enzyme, NADPH diaphorase/resazurin fluorescence. Potency, µM (highest dose often 76.6 µM), without a hit: at the top dose activity change, negative = inhibition, usual class: inhibitors. 83% of 750 active; note: potency is the fitted concentration of half-maximal effect; nearly all actives have a fitted effect of over 50% in size
Numbers without * were called inactive; [ ] = another dose, or the depositor's remark. Calls come from the whole dose curve; as a rule, active = well fitted curve in the direction sought with a large enough effect; inconclusive = small, poorly fitted or top-dose-only effect, or another doubt; inactive = no such curve, though single readings can be large; an effect the other way counts as inactive or inconclusive.

For CCC(C)Nc1nc(N)c([N+](=O)[O-])c(Nc2cc(OC)ccc2OC)n1 (stereo not drawn) the results were TrxR1 substrate -2.8%[57.1 µM], PLK1 PBD block -9.9%, Sfp PPTase inh -11.8%, VDR inhibitor -4.3%, rTrxR1 inhibitor 12.6%[57.1 µM], IDH1 R132H inh inconclusive, Resorufin autofl 1.9, WT IDH1 inh 2.0% and IDH1 R132H conf 28.2µM*.
CC(=O)c1ccc(NC(=O)c2sc3nc(N4CCOCC4)c4c(c3c2N)CCCC4)cc1 was read as TrxR1 substrate -4.7%, PLK1 PBD block -29.2%, Sfp PPTase inh inconclusive, VDR inhibitor 11.0%, rTrxR1 inhibitor 16.0%, IDH1 R132H inh inconclusive, Resorufin autofl -3.8, WT IDH1 inh -4.9% and IDH1 R132H conf 6.31µM*.
Screening Cc1ccc(-c2c3c(=O)n(C)c(=O)n(C)c3c3cnc4ccccc4n23)cc1 returned TrxR1 substrate 14.0%, VDR inhibitor -9.7%, rTrxR1 inhibitor 24.3% and IDH1 R132H inh 19.0%.
CCO[C@@H]1OC(C(=O)Nc2ccccc2)=C[C@H](c2ccc(C(F)(F)F)cc2)[C@H]1CCCO was read as TrxR1 substrate -3.9%, PLK1 PBD block -2.7%, Sfp PPTase inh 9.2%, VDR inhibitor 4.6%, rTrxR1 inhibitor 14.8%, IDH1 R132H inh inconclusive, Resorufin autofl -3.6, WT IDH1 inh -4.3% and IDH1 R132H conf 22.4µM*.
For CCN(CC(=O)Nc1c(F)cccc1F)C(=O)c1ccc2ccccc2n1 the results were TrxR1 substrate -2.8%[57.1 µM], PLK1 PBD block -11.2%, VDR inhibitor -14.0%, rTrxR1 inhibitor 1.0%[57.1 µM] and IDH1 R132H inh -6.9%.
Screening CC(NC(=O)CN1C(=O)NC2(CCc3ccccc32)C1=O)c1ccc2c(c1)OCCO2 (stereo not drawn) returned TrxR1 substrate 3.3%, PLK1 PBD block -7.1%, VDR inhibitor -6.1%, rTrxR1 inhibitor 16.7% and IDH1 R132H inh -9.0%.
Screening COc1cc2ncc(C(=O)c3ccc(C)cc3)c(N3CCCCC3)c2cc1OC returned TrxR1 substrate -8.4%, VDR inhibitor -21.2%, rTrxR1 inhibitor 1.8%, IDH1 R132H inh inconclusive, Resorufin autofl -7.6, WT IDH1 inh -10.6% and IDH1 R132H conf 14.1µM*.
For CCC(c1nnnn1C1CCCCC1)N(Cc1ccco1)Cc1cc2ccc(OC)cc2[nH]c1=O (stereo not drawn) the results were TrxR1 substrate 10.6%[57.1 µM], PLK1 PBD block -5.6%, Sfp PPTase inh -22.9%, VDR inhibitor -0.9%, rTrxR1 inhibitor 20.6%[57.1 µM], IDH1 R132H inh inconclusive, Resorufin autofl -4.9, WT IDH1 inh 4.4% and IDH1 R132H conf inconclusive.
For Cc1ccc(C(C(=O)NC2CCCCC2)N(Cc2ccco2)C(=O)Cc2c[nH]c3ccccc23)o1 (stereo not drawn) the results were TrxR1 substrate 7.8%, PLK1 PBD block -0.8%, Sfp PPTase inh 4.3%, VDR inhibitor -13.0%, rTrxR1 inhibitor 17.4%, IDH1 R132H inh inconclusive, Resorufin autofl 4.0, WT IDH1 inh 4.9% and IDH1 R132H conf 10µM*.
For Cc1csc(NC(=O)CCCC(=O)O)c1-c1nc2ccccc2s1 the results were TrxR1 substrate -2.1%[57.1 µM], PLK1 PBD block inconclusive, Sfp PPTase inh 4.6%, VDR inhibitor 7.6%, rTrxR1 inhibitor -6.3%[57.1 µM], IDH1 R132H inh inconclusive, Resorufin autofl -1.9, WT IDH1 inh 8.0% and IDH1 R132H conf 25.1µM*.
Screening O=C(NCc1cccc(F)c1)C1CCC(=O)N(CC2CCCCC2)C1 (stereo not drawn) returned TrxR1 substrate -5.1%, PLK1 PBD block -9.8%, Sfp PPTase inh 2.8%, VDR inhibitor -0.8%, rTrxR1 inhibitor -5.9% and IDH1 R132H inh 3.5%.
For Cc1ccc(C(NC(=O)C2CCN(CCOc3ccccc3)CC2)c2ccccn2)cc1 (stereo not drawn) the results were PLK1 PBD block -3.9%.
Screening Cc1ccc(S(=O)(=O)N(CC(=O)Nc2cccc(C)c2C)C(=O)N2CCN(C)CC2)cc1 returned TrxR1 substrate -0.9%, PLK1 PBD block -6.9%, VDR inhibitor -9.4%, rTrxR1 inhibitor 9.5% and IDH1 R132H inh 11.0%.
Screening Cc1cc(C)c(C(=O)c2cccs2)c(C)c1 returned TrxR1 substrate 1.9%, PLK1 PBD block 0.4%, VDR inhibitor -4.4%, rTrxR1 inhibitor 13.2% and IDH1 R132H inh 6.1%.
For CCOc1ccc(-n2c(=S)sc3c(=O)[nH]c(SCC(=O)NC(C)CC)nc32)cc1 (stereo not drawn) the results were TrxR1 substrate -4.7%, PLK1 PBD block -3.5%, Sfp PPTase inh -25.4%, VDR inhibitor -14.7%, rTrxR1 inhibitor -13.5%, IDH1 R132H inh 36.9µM*, Resorufin autofl 0.0, WT IDH1 inh 8.91µM* and IDH1 R132H conf 31.6µM*.
`C[C@@H]1[C@H](O)C[C@@]23COC(=O)C2=CCC[C@@H]3[C@@]1(C)CC/C(=C/CO)CO` gave TrxR1 substrate 9.0%[57.1 µM], PLK1 PBD block 0.5%, VDR inhibitor 0.5%, rTrxR1 inhibitor 20.3%[57.1 µM] and IDH1 R132H inh -2.3%.
Cc1ccc(N(C(=O)Cc2c[nH]c3ccccc23)C(C(=O)NC2CCCCC2)c2ccco2)cc1 (stereo not drawn) was read as TrxR1 substrate -5.2%, PLK1 PBD block 0.6%, Sfp PPTase inh 17.4%, VDR inhibitor 4.8%, rTrxR1 inhibitor -9.2%, IDH1 R132H inh inconclusive, Resorufin autofl 5.9, WT IDH1 inh -2.8% and IDH1 R132H conf 6.31µM*.
For COC(=O)[C@@H]1C[C@H]1[C@@H](NC(=O)c1cnccn1)c1ccccc1 the results were Sfp PPTase inh 28.5%.
